A number with no mark means an inactive call. Activity calls are given as the source filed them. Calls come from the whole dose curve; as a rule, active = well fitted curve in the direction sought with a large enough effect in the signal ratio in the repeat runs (not every such curve was filed as active); inconclusive = weak or mixed curves, or effect the other way; inactive = no such curve, though single readings can be large or run the other way; the % refers to the signal ratio.
What follows are molecules tested against Estrogen receptor (Homo sapiens) (UniProt P03372) (assay: qHTS assay to identify small molecule antagonists of the estrogen receptor alpha (ER-alpha) signaling pathway (AID 743069)). Settings: HEK293 ER-alpha-UAS-bla, beta-lactamase ratio, antagonist mode; series mostly up to 69.4 µM; activity, negative = inhibition: at the top concentration.
Text: National Center for Advancing Translational Sciences [NCATS]
NIH Chemical Genomics Center [NCGC]
U.S. Environmental Protection Agency [EPA]
National Institutes of Environmental Health Sciences [NIEHS]
National Toxicology Program [NTP]
U.S. Food and Drug Administration [FDA]
Estrogen receptor (ER), a nuclear hormone receptor, plays an important role in development, metabolic homeostasis and reproduction. Two subtypes of ER, ER-alpha and ER-beta have similar expression patterns with some uniqueness in both types. Endocrine disrupting chemicals (EDCs) and their interactions with steroid hormone receptors like ER causes disruption of normal endocrine function. To identify the compounds that inhibit ER signaling, an ER-alpha-UAS-bla GripTiteTM cell line (Invitrogen, Carlsbad, CA, USA) containing a beta-lactamase reporter gene under the control of an Upstream Activator Sequence (UAS) stably integrated into HEK293 cells was used to screen the Tox21 10K compound library.
Tox21 Assay Protocol Summary:
ER-alpha-bla cells were cultured in assay medium containing 2% charcoal stripped FBS overnight in the culture flasks before the assay was performed. The cells were dispensed at 5,000 cells/5 uL of assay medium per well into black wall/clear-bottom 1536-well plates using a Multidrop Combi (ThermoFisher Scientific, Waltham, MA) dispenser. After the assay plates were incubated at a 37C and 5% CO2 for 4 hr, 23 nL of compounds dissolved in DMSO, positive controls or DMSO only was transferred to the assay plate by a Pintool station (Kalypsys, San Diego, CA), followed by addition of 1 uL of 17beta-estradiol in assay medium using a Flying Reagent Dispenser (Aurora Discovery, San Diego, CA). The plates were incubated at 37C and 5% CO2 for 18 hr. Then 1 uL of LiveBLAzerTM B/G FRET substrate was added using a Flying Reagent Dispenser, the plates were incubated at room temperature for 2 hours, and fluorescence intensity was measured by an Envision plate reader (PerkinElmer, Shelton, CT).
% is set by controls: 0 for no effect and ±100 for the full control effect; potency is the fitted concentration of half-maximal effect.

Sequence of Estrogen receptor (Homo sapiens) (P03372 whole entry, looked up): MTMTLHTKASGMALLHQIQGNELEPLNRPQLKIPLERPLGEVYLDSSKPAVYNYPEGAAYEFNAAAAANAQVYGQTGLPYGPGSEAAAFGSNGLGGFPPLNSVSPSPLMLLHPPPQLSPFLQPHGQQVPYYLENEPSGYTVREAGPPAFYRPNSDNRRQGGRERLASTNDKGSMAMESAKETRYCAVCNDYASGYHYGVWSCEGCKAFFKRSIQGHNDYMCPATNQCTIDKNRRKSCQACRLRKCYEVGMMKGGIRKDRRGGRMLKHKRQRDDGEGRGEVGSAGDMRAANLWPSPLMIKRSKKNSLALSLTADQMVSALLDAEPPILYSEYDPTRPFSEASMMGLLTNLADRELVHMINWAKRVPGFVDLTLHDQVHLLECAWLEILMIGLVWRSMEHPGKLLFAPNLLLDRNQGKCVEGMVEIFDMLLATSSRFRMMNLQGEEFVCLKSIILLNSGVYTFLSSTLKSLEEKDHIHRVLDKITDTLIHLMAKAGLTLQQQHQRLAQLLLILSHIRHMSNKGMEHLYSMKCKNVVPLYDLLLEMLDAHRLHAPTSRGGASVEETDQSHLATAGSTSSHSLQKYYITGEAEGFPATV

In order of rising “activity, negative = inhibition” value:
1. N#CC(C#N)=C(C#N)C#N  -6.09% [at 79.1 µM]
2. C1CS1  -1.06% [at 79.1 µM]
3. SCc1ccccc1  0.895% [at 79.1 µM]
4. C=CC(=O)OCC  29.7% [at 79.1 µM]

In the case of `CC(O)CN1CCN(CC(=O)[O-])CCN(CC(=O)[O-])CCN(CC(=O)[O-])CC1.[Gd+3]` (stereo not given), the Potency is reported as “inactive”.
With `CCCC(C)(COC(N)=O)COC(=O)NC(C)C` (stereo not given) the Potency was “inactive”.
`O=C(O)C(F)(F)C(F)(F)C(F)(F)C(F)(F)C(F)(F)C(F)(F)C(F)(F)C(F)(F)F` was tested, and the Potency was 27.5 µM [inconclusive] (active).
In the case of `c1ccc2sc(SNC3CCCCC3)nc2c1`, the Potency is reported as “inactive”.
For `O=C1c2ccccc2C(=O)N1SC(Cl)(Cl)Cl`, the Potency was 24.5 µM [inconclusive] (active).

In order of rising “activity, negative = inhibition” value:
1. Cc1cnc(C2=NC(C)(C(C)C)C(=O)N2)c(C(=O)O)c1 (stereo not given)  -51.5%
2. CC(C)(c1ccccc1)c1cc(-n2nc3ccccc3n2)c(O)c(C(C)(C)c2ccccc2)c1  -27.6%
3. CCOP(=O)(O)C(N)=O  -22.6%
4. CCCN(CCC)c1c([N+](=O)[O-])cc(C(C)C)cc1[N+](=O)[O-]  -20.4%
5. CC(=O)OC(c1ccccc1)C(Cl)(Cl)Cl (stereo not given)  -17.5%
6. CCNC(=O)NC(=O)/C(C#N)=N/OC  -15.3%
7. NP(N)(=O)NC(=O)c1ccc(F)cc1  -15.1%
8. CC(C)(C)c1ccc(CCOc2ncnc3ccccc23)cc1  -13.6%
9. CC(C)c1ccc(NC(=O)N(C)C)cc1  -12.9%
10. CN(C)C(=O)Nc1cccc(OC(=O)NC(C)(C)C)c1  -12.1%
11. CCCBr  -8.85%
12. CCN(C(C)=O)c1cccc(-c2ccnc3c(C#N)cnn23)c1  -7.76%
13. CN1CC[C@]23c4c5ccc(O)c4O[C@H]2[C@@H](O)CC[C@H]3[C@H]1C5  -7.61%
14. Nc1cccc2ccccc12  -7.23%
15. Cc1nnc(-c2ccccc2)c(=O)n1N  -6.45%
16. NCCc1cc(O)c(O)cc1O  -4.65%
17. Cc1ccc2c(C)cccc2c1  -3.78%
18. O=C=NC1CCCCC1  -3.67%
19. N#CC(C#N)=Cc1ccc(O)c(O)c1  -1.1%
20. O=[N+]([O-])c1cc(Cl)c(Cl)cc1Cl  1.59%
21. CC[N+]1(CCOC(=O)C(O)(c2ccccc2)c2ccccc2)CCCCC1  3.28%
22. Oc1cccc(Cl)c1  4.85%
23. CCCCCCCCCCCCN(C)C  5.93%
24. NNCCO  6.13%
25. COC(=O)Cc1ccccc1  9.55%
26. CC(Oc1cc(Cl)c(Cl)cc1Cl)C(=O)O (stereo not given)  11.9%
27. CCC(C)(C)O  14.2%
28. O=C(Cl)OCCOCCOC(=O)Cl  20.3%
29. COc1ccc(C(O)(c2cncnc2)C2CC2)cc1 (stereo not given)  20.4%
30. CC(Cc1ccccc1)NCc1ccccc1Cl (stereo not given)  20.7%

In the case of `CCOC(=O)c1cncn1C(C)c1ccccc1` (stereo not given), the “activity, negative = inhibition” value is reported as -6.62% [at 32.6 µM].

Reference: PubChem BioAssay (Tox21)
